Reference: PubChem BioAssay (NCATS)
Where “and” joins values, the source holds several entries; their conditions need not be identical. Equal values may be shown once. Records with an inconclusive call do not appear. Calls of active or inactive are those of the source. Unless noted, calls follow the shape of the dose curve; as a rule, active = well fitted curve in the direction sought with a large enough effect; inconclusive = small, poorly fitted or top-dose-only effect, or another doubt; inactive = no such curve, though single readings can be large; an effect the other way counts as inactive or inconclusive.

Target: Guanine nucleotide-binding protein G(i) subunit alpha-1 (Homo sapiens) (UniProt P63096)
Sequence (P63096 whole entry, looked up): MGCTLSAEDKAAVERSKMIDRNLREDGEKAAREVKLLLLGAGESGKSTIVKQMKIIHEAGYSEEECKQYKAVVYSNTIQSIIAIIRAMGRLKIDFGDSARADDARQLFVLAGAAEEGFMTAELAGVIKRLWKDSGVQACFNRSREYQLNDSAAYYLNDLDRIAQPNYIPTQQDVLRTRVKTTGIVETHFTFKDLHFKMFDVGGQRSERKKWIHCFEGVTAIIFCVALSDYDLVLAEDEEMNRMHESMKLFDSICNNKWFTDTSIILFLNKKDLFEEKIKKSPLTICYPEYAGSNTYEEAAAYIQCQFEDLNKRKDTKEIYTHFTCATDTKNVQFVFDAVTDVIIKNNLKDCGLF
Assay: qHTS Assay for Inhibitors of RGS12 GoLoco Motif Activity (Green Fluorophore) (AID 879); also: potency is read from the fitted curve at half-maximal effect;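 as to activity, negative = inhibition: 0% = labeled peptide with Gαi1 and full inhibition = labeled peptide alone without protein; negative values mean loss of peptide binding seen as reduced polarization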
Conditions: Galphai1/FITC-RGS12 GoLoco peptide, fluorescence polarization; series mostly up to 57.1 µM; activity, negative = inhibition: at the top concentration
Outline: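 Fluorescence polarization assay: 50 nM Gαi1 with 10 nM FITC-labeled RGS12 GoLoco peptide in 10 mM Tris pH 7.5, 150 mM NaCl, 0.1 mM GDP, 0.05% NP40, 10 min at room temperature with compound.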

Structure (SMILES) | activity, negative = inhibition | Potency
OCc1cnc[nH]1 | -12.8% (inactive) | –
CCCN(CCC)[C@@H]1CCc2cccc(O)c2C1 | – | inactive
CCCN(CCC)[C@H]1CCc2c(F)ccc(O)c2C1 | – | inactive
O=C(O)c1cc[c]([Hg][Cl])cc1 | – | 25.1 µM (active)
C[N+](C)(C)CCOC(=O)CBr | -15% (inactive) | –
Clc1cc(I)cc(Cl)c1NC1=NCCN1 | -13.1% (inactive) | –
NCCc1c[nH]c2ccc(C(N)=O)cc12 | 7.27% (inactive) | –
C[C@@H]1[C@@H]2Cc3ccc(O)cc3[C@@]1(C)CCN2CC1CC1 | -9.87% (inactive) | –
N#CCCN | -18.7% (inactive) | –
CNC(=O)OCC[N+](C)(C)C | 6.7% (inactive) | –
C[N+](C)(C)CC#CCN1CCCC1=O | -17.6% (inactive) | –
NC(=O)c1cc(N2CC2)c([N+](=O)[O-])cc1[N+](=O)[O-] | -3.97% (inactive) | –
NCCc1ccc(S(=O)(=O)F)cc1 | 7.53% (inactive) | –
CCCn1c(=O)c2[nH]c(C3CCCC3)nc2n(CCCOC(=O)c2ccc(S(=O)(=O)F)cc2)c1=O | -15.4% (inactive) | –
O=P(O)(O)C(Cl)(Cl)P(=O)(O)O | -10.1% (inactive) | –
Clc1ccc(N2C[C@H]3CC[C@@H](C2)N3)nn1 | 3.51% (inactive) | –
CC(C)NP(=O)(NC(C)C)OP(=O)(NC(C)C)NC(C)C | -14.2% (inactive) | –
COc1ccc2[nH]c3c(c2c1)CCNC3 | 4.86% (inactive) | –

Target: Cytochrome P450 3A4 (Homo sapiens) (UniProt P08684)
Sequence (P08684 whole entry, looked up): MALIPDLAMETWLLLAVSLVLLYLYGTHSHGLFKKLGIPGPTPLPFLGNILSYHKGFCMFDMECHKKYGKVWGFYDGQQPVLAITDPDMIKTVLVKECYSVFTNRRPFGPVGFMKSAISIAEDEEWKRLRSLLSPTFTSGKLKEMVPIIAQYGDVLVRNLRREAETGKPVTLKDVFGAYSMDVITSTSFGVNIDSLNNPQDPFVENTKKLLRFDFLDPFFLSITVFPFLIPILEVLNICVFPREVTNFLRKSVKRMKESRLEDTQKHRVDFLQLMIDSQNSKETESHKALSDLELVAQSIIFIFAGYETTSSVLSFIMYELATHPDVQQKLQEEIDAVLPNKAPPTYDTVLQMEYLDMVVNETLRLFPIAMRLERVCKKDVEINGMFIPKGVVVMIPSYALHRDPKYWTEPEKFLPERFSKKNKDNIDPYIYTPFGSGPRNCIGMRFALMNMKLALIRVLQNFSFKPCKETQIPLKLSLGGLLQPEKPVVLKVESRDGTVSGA
Assay: qHTS Assay for Inhibitors and Substrates of Cytochrome P450 3A4 (AID 884); also: nearly all actives have a fitted effect of over 50% in size; also: potency is read from the fitted curve at half-maximal effect; as to activity change, negative = inhibition: % is scaled to controls: 0 for no effect and ±100 for the full control effect
Conditions: recombinant CYP3A4, Luciferin-PPXE luminescence; series mostly up to 57.1 µM; activity change, negative = inhibition: at the top concentration
Outline: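 20 nM human CYP3A4 with 25 uM Luciferin-PPXE (at KM) in 200 mM KPO4, preincubated 10 min with compound; NADPH regeneration started a 60 min RT reaction. Luciferin detected by luminescence, normalized to 57 uM ketoconazole as full inhibition.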

Structure (SMILES) | activity change, negative = inhibition | Potency
COc1ccc(OC)c(C(O)C(C)N)c1 (stereo not given) | -17% (inactive) | –
CC(N)Cc1ccc(O)cc1 (stereo not given) | -11% (inactive) | –
COc1ccc2c(c1)c(CCN1CCOCC1)c(C)n2C(=O)c1cccc(Cl)c1Cl | – | 3.16 µM (active)
[N-]=[N+]=CC(=O)OCC(N)C(=O)O (stereo not given) | -5.84% (inactive) | –
C=CCC1(C(C)CCC)C(=O)N=C(S)NC1=O (stereo not given) | – | 12.6 µM (active)
CN(N=O)c1ccc(O)c(O)c1 | -20.7% (inactive) | –
CN1C2CCC1CC(OC(c1ccccc1)c1ccccc1N)C2 (stereo not given) | -24.9% (inactive) | –
Clc1ccc(Cl)cc1 | -10.2% (inactive) | –
CC1OC1P(=O)(O)O (stereo not given) | -4.66% (inactive) | –
O=C1C=C2C=C[C@@H]3C[C@@]2(O1)[C@H]1CCCCN31 | -26.7% (inactive) | –
CCC(=O)O[C@@](Cc1ccccc1)(c1ccccc1)[C@@H](C)CN(C)C | – | 5.01 µM (active)

Target: Cytochrome P450 3A4 (Homo sapiens) (UniProt P08684)
Assay: qHTS Assay for Activators of Cytochrome P450 3A4 (AID 885); also: nearly all actives have a fitted effect of over 65% in size
Conditions: recombinant CYP3A4, Luciferin-PPXE luminescence, 60 min; series mostly up to 57.1 µM; activity change, positive = activation: at the top concentration
Outline: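 Quantitative HTS format: compounds preincubated with 20nM human CYP3A4 and Luciferin-PPXE substrate at KM, reaction started by NADPH regeneration, stopped after 60 min, luciferase luminescence read 20 min later.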

Structure (SMILES) | activity change, positive = activation
NC(Cc1ccc(N(CCCl)CCCl)cc1)C(=O)O (stereo not given) | -55.2% (inactive)
C[C@@H](CO)NC(=O)[C@@H]1C=C2c3cccc4[nH]cc(c34)C[C@H]2N(C)C1 | -31.8% (inactive)
COc1ccc2c(c1)c(CCN1CCOCC1)c(C)n2C(=O)c1cccc(Cl)c1Cl | -73.6% (inactive)
C=CCN1CC[C@]23c4c5ccc(O)c4O[C@H]2/C(=N/NC(=O)c2ccccc2)CC[C@@]3(O)[C@H]1C5 | -43.6% (inactive)
C=CCC1(C(C)CCC)C(=O)N=C(S)NC1=O (stereo not given) | -66.2% (inactive)
NC(=O)c1cc(N2CC2)c([N+](=O)[O-])cc1[N+](=O)[O-] | -38.6% (inactive)
CCCn1c(=O)c2[nH]c(C3CCCC3)nc2n(CCCOC(=O)c2ccc(S(=O)(=O)F)cc2)c1=O | -51.4% (inactive)
CCC(=O)O[C@@](Cc1ccccc1)(c1ccccc1)[C@@H](C)CN(C)C | -82.5% [at 25.6 µM] (inactive)

Target: Cytochrome P450 2D6 (Homo sapiens) (UniProt P10635)
Sequence (P10635 whole entry, looked up): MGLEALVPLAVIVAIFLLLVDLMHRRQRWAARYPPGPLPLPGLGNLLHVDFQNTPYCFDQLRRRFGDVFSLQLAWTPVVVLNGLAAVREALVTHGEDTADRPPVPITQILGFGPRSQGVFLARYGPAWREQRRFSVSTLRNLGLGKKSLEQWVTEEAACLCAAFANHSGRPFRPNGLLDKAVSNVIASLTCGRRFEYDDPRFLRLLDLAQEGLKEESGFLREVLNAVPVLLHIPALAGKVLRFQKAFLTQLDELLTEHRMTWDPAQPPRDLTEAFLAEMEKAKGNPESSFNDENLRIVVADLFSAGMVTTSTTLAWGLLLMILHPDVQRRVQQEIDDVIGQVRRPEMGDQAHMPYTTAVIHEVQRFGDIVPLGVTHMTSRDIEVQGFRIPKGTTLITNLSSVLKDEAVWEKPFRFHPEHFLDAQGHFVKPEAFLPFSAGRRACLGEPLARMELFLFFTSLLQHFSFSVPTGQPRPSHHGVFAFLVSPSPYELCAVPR
Assay: qHTS Assay for Inhibitors and Substrates of Cytochrome P450 2D6 (AID 891); also: nearly all actives have a fitted effect of over 60% in size; also: potency is read from the fitted curve at half-maximal effect;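 as to activity change, negative = inhibition: luciferin methyl ether substrate demethylated by CYP2D6 with NADPH regeneration; % is scaled to controls: 0 for no effect and ±100 for the full control effect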
Conditions: recombinant CYP2D6, luciferin-ME EGE luminescence; series mostly up to 57.1 µM; activity change, negative = inhibition: at the top concentration
Outline: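 Human CYP2D6 (5 nM) with 30 uM Luciferin-ME EGE (at Km) in 100 mM KPO4, compound preincubated 10 min, then NADPH regeneration system for 60 min at room temperature. Luciferin read by luminescence; normalized to 1.43 uM quinidine.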

Structure (SMILES) | Potency | activity change, negative = inhibition
CCCN(CCC)[C@@H]1CCc2cccc(O)c2C1 | 3.16 µM (active) and 794 nM (active) | –
CCCN(CCC)[C@H]1CCc2c(F)ccc(O)c2C1 | 631 nM (active) and 1.58 µM (active) | –
Clc1cc(I)cc(Cl)c1NC1=NCCN1 | 3.98 µM (active) | –
CN(N=O)c1ccc(O)c(O)c1 | – | 4.15% (inactive)
CNC(=O)OCC[N+](C)(C)C | – | 14.6% (inactive)
C[N+](C)(C)CC#CCN1CCCC1=O | 3.98 µM (active) | –
Cc1cc(C)cc(C(=O)OC2C[C@H]3CC[C@@H](C2)N3C)c1 (stereo not given in full) | 0.251 µM (active) | –
O=c1ccc2[nH]cc(C3=CCNCC3)c2[nH]1 | 2.51 µM (active) | –
CCC(=O)O[C@@](Cc1ccccc1)(c1ccccc1)[C@@H](C)CN(C)C | 7.94 µM (active) | –

Test system: not listed separately
Assay: qHTS Assay for Identification of Small Molecule Antagonists for NFkB Signaling Pathway (AID 895; active = well fitted inhibition curve with a large enough effect in the signal ratio, with a control signal flat, not every such curve was filed as active; the % refers to the signal ratio; also: potency is read from the fitted curve at half-maximal effect; as to activity change, negative = inhibition: % is scaled to controls: 0 for no effect and ±100 for the full control effect)
Conditions: NFkB beta-lactamase reporter cells, FRET ratio 460/530; series mostly up to 38.3 µM; activity change, negative = inhibition: at the top concentration
Outline: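 Beta-lactamase reporter read-out (460 and 530 nm emission ratio, 405 nm excitation, 2 hrs substrate loading RT) after 5 hr stimulation with 10 pM TNF alpha in compound-treated NFkB-bla ME-180 cells in low-serum medium.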

Structure (SMILES) | activity change, negative = inhibition | Potency
OCc1cnc[nH]1 | -4.36% (inactive) | –
O=C(O)c1cc[c]([Hg][Cl])cc1 | 18% (inactive) | –
C[N+](C)(C)CCOC(=O)CBr | -27.3% (inactive) | –
Clc1cc(I)cc(Cl)c1NC1=NCCN1 | -21.6% (inactive) | –
NCCc1c[nH]c2ccc(C(N)=O)cc12 | -8.05% (inactive) | –
C[C@@H]1[C@@H]2Cc3ccc(O)cc3[C@@]1(C)CCN2CC1CC1 | 2.62% (inactive) | –
N#CCCN | -2.13% (inactive) | –
NC(=O)c1cc(N2CC2)c([N+](=O)[O-])cc1[N+](=O)[O-] | -6.61% (inactive) | –
NCCc1ccc(S(=O)(=O)F)cc1 | 0.32% (inactive) | –
CCCn1c(=O)c2[nH]c(C3CCCC3)nc2n(CCCOC(=O)c2ccc(S(=O)(=O)F)cc2)c1=O | – | 10 µM (active)
O=P(O)(O)C(Cl)(Cl)P(=O)(O)O | 4.49% (inactive) | –
Clc1ccc(N2C[C@H]3CC[C@@H](C2)N3)nn1 | -3.34% (inactive) | –
CC(C)NP(=O)(NC(C)C)OP(=O)(NC(C)C)NC(C)C | 8.52% (inactive) | –
COc1ccc2[nH]c3c(c2c1)CCNC3 | – | 5.01 µM (active)
